# Assay results reported in PubChem BioAssay.
# “And” between values parts separate entries of the source, which are not always exact repeats. Equal entries are not always repeated. Results filed as inconclusive are left out. The source holds several records for some structures; these can differ, active in one and inactive in another. The source made the active and inactive calls.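 How the source made its calls, unless noted: active means mean z-score across replicates of 1.96 or higher in either the MELAS or the Rieske mutant cell line; inactive means the rest.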
# Columns and labels:
# [1] = SU-DIPG-VI glioma cell viability, MIPE4.0 library, CellTiter-Glo luminescence, qHTS (AID 1347066; cut-off not given, nearly all actives have AC50 up to about 30 µM;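 further: cells exposed to compound for 48 hours before readout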); conditions: CellTiter-Glo ATP luminescence
# [2] = phospholipid biosynthesis inhibitors in animal cells, primary screen, cell-based, LOPAC library, screen 4 (AID 1347384; call rule not given here); conditions: phospholipid biosynthesis inhibition screen, at 10 µM
# [3] = survival rescue of mitochondrial mutant cells in low glucose, primary screen, MELAS cybrids, Rieske KO mouse fibroblasts, CellTiter-Glo (AID 1508586);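 further: z relative to plate mean and SD of compound and empty wells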
# [4] = target: NAD(+) hydrolase SARM1 (Homo sapiens) (UniProt Q6SZW1); experiment: SARM1 TIR NADase inhibitors, cell lysate, NAD-Glo luminescence (AID 1508614;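 active means compound whose remaining NAD level is above about 45 nM, limit read from the data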); conditions: SAM-TIR HEK293T lysate NADase, at 1 µM, stronger effect = higher value
# [5] = target: Mitogen-activated protein kinase 7 (Homo sapiens) (UniProt Q13164); experiment: ERK5 transactivation activators in reporter cells, primary screen, cell-based, HTS (AID 1508626;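 active means luciferase signal above three times the same-plate solvent-only control wells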;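 further: luciferase driven by Gal4-ERK5 fusion binding five Gal4 sites before minimal TATA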); conditions: HeLa Gal4-ERK5 transactivation, 18 h, at 5 µM, stronger effect = higher value
# [6] = viability rescue of complex I mutant cybrids, primary screen, cell-based, galactose medium, ATP luminescence (AID 1645843;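 active means z-score of at least 1.8 in each of two replicates, scored against plate mean and spread of sample wells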;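 further: positive z means more ATP and so rescue of galactose-driven cybrid death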); conditions: complex I mutant cybrid cells, 72 h, stronger effect = higher value
# [7] = sensitizers of A549 cells to miR-34 induction, primary screen, imaging, A549 dox-inducible miR-34, nuclei and caspase counts (AID 1347080;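 active means compounds whose cell count with miR-34 switched on is under 0.7 times the count with it off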); conditions: A549 miR-34 inducible, Hoechst nuclei count, 48 h
# [8] = LFS_MB_P medulloblastoma growth inhibition, cell-based, chromothripsis tumors, cisplatin or BGB combos (AID 1671449; in the data active means inhibition above about 80%;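 further: cells exposed for 96 hours; 0% = vehicle DMSO and 100% = killing by high DMSO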); conditions: LFS_MB_P medulloblastoma cells
# [9] = HDN33 neuroblastoma growth inhibition, cell-based, chromothripsis tumors, cisplatin or BGB combos (AID 1671450; in the data active means inhibition above about 80%;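 further: cells exposed to compound for four days; 0% = vehicle DMSO and 100% = cell killing by high DMSO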); conditions: HDN33 neuroblastoma cells, stronger effect = higher value
# [10] = ICB984 medulloblastoma cell growth inhibition, synergistic combos for chromothripsis tumors, cisplatin or BGB combos (AID 1671451; call rule not given here;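 further: cells exposed for 96 hours before readout; 0% = vehicle DMSO and 100% = killing by high DMSO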); conditions: ICB984 medulloblastoma cells, drug combinations, stronger effect = higher value
# [11] = LFS_MB_1R medulloblastoma cell growth inhibition, synergistic combos for chromothripsis tumors, cisplatin or BGB combos (AID 1671452; in the data active means inhibition above about 80%;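 further: cells exposed for 96 hours before readout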); conditions: LFS_MB_1R medulloblastoma cells, stronger effect = higher value
# [12] = HTB85 osteosarcoma cell growth inhibition, synergistic combos for chromothripsis tumors, BGB or cisplatin IC20 combos (AID 1671453; in the data active means inhibition above about 80%;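 further: cells exposed for 96 hours before readout; 0% = vehicle DMSO and 100% = high DMSO killing control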); conditions: HTB85 osteosarcoma cells, drug combinations, stronger effect = higher value
# [13] = CRL2098 osteosarcoma cell growth inhibition, synergistic combos for chromothripsis tumors, BGB or cisplatin IC20 combos (AID 1671454; in the data active means inhibition above about 80%;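 further: cells exposed for 96 h before readout; 0% = vehicle DMSO and 100% = killing by high DMSO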); conditions: CRL2098 osteosarcoma cells, drug combinations, stronger effect = higher value
# [14] = HD-MB03 medulloblastoma cell growth inhibition, synergistic combos for chromothripsis tumors, BGB or cisplatin IC20 combos (AID 1671455; in the data active means inhibition above about 83%;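 further: 0% = vehicle DMSO and 100% = high DMSO as cytotoxic control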); conditions: HD-MB03 medulloblastoma cells, stronger effect = higher value
# [15] = inhibitors of Cryptococcus chitosan production, flow cytometry, Cibacron Brilliant Red staining (AID 1347148; call rule not given here;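 further: compound exposure lasted three days at 37 degrees C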); conditions: Cryptococcus neoformans chitosan, stronger effect = lower value; at 10 µM unless noted
# [16] = SU-DIPG-XXV glioma cell viability, MIPE5.0 library, qHTS (AID 1347068; cut-off not given, nearly all actives have IC50 up to about 30 µM)
# [17] = MELAS cybrid survival, CellTiter-Glo 48 h, stronger effect = higher value
# [18] = Rieske KO mouse fibroblast survival, CellTiter-Glo 72 h
# [19] = stronger effect = lower value, cell number ratio, induced over uninduced
# [20] = measured here: relative caspase fold change +Dox/-Dox
# [21] = measured here: total cells with miR-34 induction, stronger effect = lower value
# [22] = measured here: total cells without miR-34 induction
# [23] = measured here: combination with BGB IC40, at 0.05 µM
# Chain of NAD(+) hydrolase SARM1 (Homo sapiens) (Q6SZW1 whole entry, looked up, the tested form may be a part): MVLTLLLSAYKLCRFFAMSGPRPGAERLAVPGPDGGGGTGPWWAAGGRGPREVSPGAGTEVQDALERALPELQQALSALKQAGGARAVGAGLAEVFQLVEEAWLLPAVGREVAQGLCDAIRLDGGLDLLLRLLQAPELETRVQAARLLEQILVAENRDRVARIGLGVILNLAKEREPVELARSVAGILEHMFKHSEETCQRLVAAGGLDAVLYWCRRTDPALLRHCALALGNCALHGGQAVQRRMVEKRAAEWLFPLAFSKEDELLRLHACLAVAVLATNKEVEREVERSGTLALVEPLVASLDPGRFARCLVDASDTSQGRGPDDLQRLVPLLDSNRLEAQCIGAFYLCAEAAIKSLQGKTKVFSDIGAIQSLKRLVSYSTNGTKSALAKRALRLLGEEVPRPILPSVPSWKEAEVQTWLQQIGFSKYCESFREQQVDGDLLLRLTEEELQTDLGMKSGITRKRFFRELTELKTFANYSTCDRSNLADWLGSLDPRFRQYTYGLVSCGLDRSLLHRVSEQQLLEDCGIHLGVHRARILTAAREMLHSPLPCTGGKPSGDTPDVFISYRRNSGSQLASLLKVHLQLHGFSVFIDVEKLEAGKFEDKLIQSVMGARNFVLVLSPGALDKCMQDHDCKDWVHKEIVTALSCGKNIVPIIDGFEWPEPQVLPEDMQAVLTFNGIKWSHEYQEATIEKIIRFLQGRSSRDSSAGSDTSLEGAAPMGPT
# Chain of Mitogen-activated protein kinase 7 (Homo sapiens) (Q13164 whole entry, looked up, the tested form may be a part): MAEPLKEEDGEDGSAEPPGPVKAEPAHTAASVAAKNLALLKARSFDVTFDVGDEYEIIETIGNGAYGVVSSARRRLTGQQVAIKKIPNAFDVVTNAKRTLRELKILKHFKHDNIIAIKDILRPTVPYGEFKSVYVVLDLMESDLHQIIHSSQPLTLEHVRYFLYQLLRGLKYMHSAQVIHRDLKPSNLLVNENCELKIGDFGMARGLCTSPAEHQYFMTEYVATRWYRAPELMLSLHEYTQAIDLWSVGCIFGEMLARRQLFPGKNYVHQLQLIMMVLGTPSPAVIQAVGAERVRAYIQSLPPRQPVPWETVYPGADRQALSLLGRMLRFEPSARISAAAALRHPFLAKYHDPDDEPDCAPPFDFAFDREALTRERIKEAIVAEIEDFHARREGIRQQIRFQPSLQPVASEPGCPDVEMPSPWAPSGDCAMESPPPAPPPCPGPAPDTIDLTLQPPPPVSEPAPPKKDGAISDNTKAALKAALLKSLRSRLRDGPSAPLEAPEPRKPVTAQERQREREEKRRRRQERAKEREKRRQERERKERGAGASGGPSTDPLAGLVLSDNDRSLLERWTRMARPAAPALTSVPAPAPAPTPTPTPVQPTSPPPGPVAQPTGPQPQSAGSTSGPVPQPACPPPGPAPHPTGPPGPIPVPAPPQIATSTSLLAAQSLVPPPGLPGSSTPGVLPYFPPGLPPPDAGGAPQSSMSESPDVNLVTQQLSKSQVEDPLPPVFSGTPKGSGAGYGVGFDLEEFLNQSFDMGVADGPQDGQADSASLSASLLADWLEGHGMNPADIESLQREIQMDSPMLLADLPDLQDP
structure (smiles),measurement,setting,value
CN1CCN2c3ccccc3Cc3ccccc3C2C1 (centres undefined),outcome,[1],inactive
same,outcome,[2],inactive
same,z-score,[3]; [17],-0.437 (inactive) and -0.163 (inactive) and -1.32 (inactive)
same,z-score,[3]; [18],0.688 and 0.138 and 0.514
same,remaining NAD,[4],10 nM (inactive)
same,luciferase signal,[5],48 AU (inactive)
same,z-score,[6],-0.385 (inactive) and 2.53 (active) and -0.36 (inactive)
Cc1ncc([N+](=O)[O-])n1CCO,outcome,[1],inactive
same,z-score,[3]; [17],-0.252 (inactive) and -0.693 (inactive) and 0.0516 (inactive)
same,z-score,[3]; [18],0.34 and -0.0287 and -0.879
same,remaining NAD,[4],10 nM (inactive)
same,luciferase signal,[5],56 AU (inactive)
same,z-score,[6],1.04 (inactive) and 0.355 (inactive)
Cc1ccnc2c1NC(=O)c1cccnc1N2C1CC1,outcome,[1],inactive
same,fold change,[7]; [19],0.867 (inactive) and 0.916 (inactive) and 0.818 (inactive)
same,fold change,[7]; [20],1 and 1.53 and 1.78
same,cell count,[7]; [21],8040 and 8950 and 7970
same,cell count,[7]; [22],9270 and 9770 and 9750
same,z-score,[3]; [17],-0.331 (inactive) and -0.443 (inactive)
same,z-score,[3]; [18],0.346 and -0.451
same,remaining NAD,[4],10 nM (inactive)
same,z-score,[6],0.47 (inactive)
same,inhibition,"[8]; at 0.5 µM, stronger effect = higher value",65.5% (inactive)
same,inhibition,"[8]; measured here: combination with BGB IC20, at 0.005 µM",-14.8%
same,inhibition,"[8]; measured here: combination with BGB IC40, at 0.005 µM",-23.6%
same,inhibition,[8]; [23],-7.3%
same,inhibition,"[8]; measured here: combination with cisplatin, at 0.5 µM, stronger effect = higher value",96.2%
same,inhibition,"[8]; measured here: combination with cisplatin, at 5 µM, stronger effect = higher value",-8.68%
same,inhibition,"[9]; BGB combo, at 5 µM",-9.4%
same,inhibition,[9]; at 0.5 µM,-11.8% (inactive)
same,inhibition,"[9]; cisplatin combo, at 5 µM",24.4%
same,inhibition,"[9]; measured here: with BGB IC20 combination, at 0.5 µM",-18.3%
same,inhibition,"[9]; measured here: with cisplatin IC20 combination, at 0.5 µM",0.871%
same,inhibition,"[9]; single agent, at 5 µM",-21.1%
same,inhibition,"[10]; BGB IC20 combo, at 0.005 µM",7.31%
same,inhibition,"[10]; BGB IC40 combo, at 0.005 µM",-7.13%
same,inhibition,"[10]; BGB IC40 combo, at 0.05 µM",-20.9%
same,inhibition,[10]; at 0.5 µM,-20.4% (inactive)
same,inhibition,"[10]; cisplatin combo, at 0.05 µM",-24.3%
same,inhibition,"[10]; cisplatin combo, at 0.5 µM",-22.4%
same,inhibition,"[10]; cisplatin combo, at 5 µM",-11%
same,inhibition,"[10]; measured here: 5 uM single agent, at 5 µM",-28.4%
same,inhibition,[11]; at 0.5 µM,-9.83% (inactive)
same,inhibition,[11]; [23],-16.2%
same,inhibition,"[11]; measured here: combination with cisplatin, at 0.5 µM",15.1%
same,inhibition,"[11]; measured here: combination with cisplatin, at 5 µM",29.5%
same,inhibition,[12]; at 0.5 µM,-11.8% (inactive)
same,inhibition,"[12]; measured here: with BGB IC20, at 0.5 µM",-22.9%
same,inhibition,"[12]; measured here: with BGB IC20, at 5 µM",53.6%
same,inhibition,"[12]; measured here: with cisplatin IC20, at 0.5 µM",-9.99%
same,inhibition,"[12]; measured here: with cisplatin IC20, at 5 µM",-37.2%
same,inhibition,"[12]; single agent, at 5 µM",-7.51%
same,inhibition,[13]; at 0.5 µM,-33.2% (inactive)
same,inhibition,"[13]; measured here: combination with BGB at IC20, at 0.5 µM",-9.42%
same,inhibition,"[13]; measured here: combination with cisplatin at IC20, at 0.5 µM",-39.8%
same,inhibition,[14]; at 0.5 µM,-18.2% (inactive)
same,inhibition,"[14]; measured here: combo with BGB at IC20, at 0.5 µM",-13%
same,inhibition,"[14]; measured here: combo with cisplatin at IC20, at 0.5 µM",-23.9%
COC(=O)C1=C(C)NC(C)=C(C(=O)OC(C)C)C1c1cccc2nonc12 (centres undefined),outcome,[1],inactive
same,cell count,[7]; [21],7780 and 7900 and 7270
same,z-score,[3]; [17],-0.382 (inactive) and 0.324 (inactive)
same,z-score,[3]; [18],1.22 and 0.935
same,remaining NAD,[4],10 nM (inactive)
same,z-score,[6],1.15 (inactive)
CCOC(=O)C1=C[C@]2(CC)CCCN3CCc4c(n1c1ccccc41)[C@@H]32,AC50,[1],26.4 µM (active)
same,fold fluorescence,[15],12.8 [at 142.7 µM] (inactive)
same,outcome,[2],inactive
same,z-score,[3]; [17],0.416 (inactive) and 0.251 (inactive)
same,z-score,[3]; [18],0.313 and -0.628
same,remaining NAD,[4],10 nM (inactive)
same,luciferase signal,[5],52 AU (inactive)
same,z-score,[6],0.33 (inactive) and -0.95 (inactive) and -0.445 (inactive)
COc1cc(NS(=O)(=O)c2ccc(N)cc2)nc(OC)n1,outcome,[1],inactive
same,fold change,[7]; [19],0.911 (inactive) and 0.916 (inactive) and 0.961 (inactive)
same,z-score,[3]; [17],-0.175 (inactive) and 0.0464 (inactive) and -0.547 (inactive)
same,z-score,[3]; [18],0.68 and -0.334 and -1.37
same,remaining NAD,[4],10 nM (inactive)
same,luciferase signal,[5],48 AU (inactive)
same,z-score,[6],-0.135 (inactive)
Cc1onc(-c2ccccc2Cl)c1C(=O)N[C@@H]1C(=O)N2[C@@H]1SC(C)(C)[C@@H]2C(=O)O,outcome,[1],inactive
same,fold change,[7]; [19],0.913 (inactive) and 0.866 (inactive)
same,fold change,[7]; [20],1.38 and 0.839
same,cell count,[7]; [21],8800 and 10900
same,cell count,[7]; [22],9640 and 12500
same,z-score,[3]; [17],1.06 (inactive)
same,z-score,[3]; [18],0.283
same,remaining NAD,[4],10 nM (inactive)
same,luciferase signal,[5],24 AU (inactive)
Cc1cn([C@H]2C=C[C@@H](CO)O2)c(=O)[nH]c1=O,outcome,[1],inactive
same,fold change,[7]; [19],0.956 (inactive) and 1.02 (inactive)
same,fold change,[7]; [20],1.47 and 1.86
same,cell count,[7]; [21],8230 and 8880
same,cell count,[7]; [22],8610 and 8700
same,outcome,[2],inactive
same,z-score,[3]; [17],0.426 (inactive)
same,z-score,[3]; [18],-0.562
same,remaining NAD,[4],21 nM (inactive)
same,z-score,[6],0.32 (inactive) and 1.07 (inactive)
CC(C)c1nc(CN(C)C(=O)N[C@H](C(=O)N[C@@H](Cc2ccccc2)C[C@H](O)[C@H](Cc2ccccc2)NC(=O)OCc2cncs2)C(C)C)cs1,outcome,[1],inactive
same,z-score,[3]; [17],-1.48 (inactive)
same,z-score,[3]; [18],0.534
same,remaining NAD,[4],10 nM (inactive)
CC(C)(Sc1cc(C(C)(C)C)c(O)c(C(C)(C)C)c1)Sc1cc(C(C)(C)C)c(O)c(C(C)(C)C)c1,outcome,[1],inactive
same,outcome,[16],inactive
same,fold change,[7]; [19],0.81 (inactive) and 0.886 (inactive) and 0.877 (inactive)
same,fold change,[7]; [20],1.96 and 0.704 and 3.16
same,cell count,[7]; [21],8410 and 8070 and 11000
same,cell count,[7]; [22],10400 and 9110 and 12500
same,z-score,[3]; [17],-0.245 (inactive) and 0.14 (inactive)
same,z-score,[3]; [18],-0.773 and -0.118
same,remaining NAD,[4],10 nM (inactive)
same,luciferase signal,[5],40 AU (inactive)
OC[C@H]1O[C@@H](Oc2ccc(O)cc2)[C@H](O)[C@@H](O)[C@@H]1O,outcome,[1],inactive
same,fold change,[7]; [19],0.914 (inactive)
same,fold change,[7]; [20],0.569
same,cell count,[7]; [21],9130
same,cell count,[7]; [22],9990
same,z-score,[3]; [17],0.856 (inactive)
same,z-score,[3]; [18],0.44
same,luciferase signal,[5],48 AU (inactive)
O=C(c1ccc(F)cc1)C1CCN(CCn2c(=O)[nH]c3ccccc3c2=O)CC1,outcome,[1],inactive
same,outcome,[2],inactive
same,z-score,[3]; [17],-0.256 (inactive) and 0.859 (inactive) and 1.46 (inactive)
same,z-score,[3]; [18],0.928 and -0.102 and 0.875
same,remaining NAD,[4],10 nM (inactive)
same,z-score,[6],0.47 (inactive) and 0.155 (inactive) and 0.975 (inactive)
COc1cc([C@H]2Oc3cc([C@H]4Oc5cc(O)cc(O)c5C(=O)[C@@H]4O)ccc3O[C@@H]2CO)ccc1O,outcome,[1],inactive
same,outcome,[16],inactive
same,luciferase signal,[5],64 AU (inactive)
